Screening data deposited in PubChem by National Center for Advancing Translational Sciences (NCATS).
WRN inhibitor: WRN helicase (human) inhibition | WRN helicase unwinding, fluorescent forked duplex, kinetic | Potency, µM (highest dose often 114 µM), actives largely listed as inhibitors | 360,000 compounds, 0.46% hits | AID 651768; further: nearly all actives have a fitted effect of over 55% in size
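WRN at 20 nM final preincubated with compound 15 min at room temperature; reaction started with 100 nM fluorophore/quencher forked duplex oligonucleotide and 2 mM ATP final. Unwinding followed kinetically by red fluorescence (ex 525, em 598 nm).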
FEN1 inhibitor: blocks human flap endonuclease 1; Recombinant FEN1 flap cleavage, fluorescence, 15 min; Potency, µM (series often up to 114 µM), most hits filed as inhibitors; P39748; 390,000 compounds, 0.35% hits; further: nearly all actives have a fitted effect of over 65% in size
Target sequence (P39748 whole entry, looked up): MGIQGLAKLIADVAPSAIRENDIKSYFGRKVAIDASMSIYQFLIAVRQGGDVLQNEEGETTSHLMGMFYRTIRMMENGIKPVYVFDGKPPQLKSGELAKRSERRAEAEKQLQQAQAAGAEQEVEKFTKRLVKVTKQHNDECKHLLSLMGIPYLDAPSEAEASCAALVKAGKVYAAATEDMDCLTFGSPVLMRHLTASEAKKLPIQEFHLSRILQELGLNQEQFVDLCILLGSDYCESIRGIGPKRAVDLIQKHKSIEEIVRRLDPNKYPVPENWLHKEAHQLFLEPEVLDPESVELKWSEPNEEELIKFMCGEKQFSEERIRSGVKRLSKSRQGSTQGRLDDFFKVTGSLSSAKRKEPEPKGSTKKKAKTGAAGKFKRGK
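FEN1 at 10 nM, compound pretreatment for 15 min (room temperature), 50 nM final substrate to initiate; endpoint reads at 0 and 15 min; DMSO-only plates used as vehicle background.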
POLI inh: inhibitors of human DNA polymerase iota; 390,000 compounds, 1% hits; Q9UNA4; Potency, µM (top dose mostly 115 µM), actives largely listed as inhibitors; Pol iota fluorescent replication assay, 10 min
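Fluorescent replication assay read twice, at 0 min and 10 min after adding 50 nM (final) substrate. Enzyme (10 nM) and compounds were first incubated 15 min at room temperature; enzyme-free buffer wells were negative controls.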
POLH inh: inhibitors of human DNA polymerase eta; 390,000 compounds, 1.2% hits; recombinant Pol eta, fluorescent DNA replication assay; Potency, µM (top dose mostly 114 µM), most hits filed as inhibitors; Q9Y253; AID 588591
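Pol eta (10 nM) was preincubated with compounds for 15 min at room temperature, after which fluorescent replication substrate (50 nM final) was added to start the reaction. Fluorescence was read kinetically at 0 and 10 min.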
POLB inh: blocks human DNA polymerase beta activity | P06746 | Pol beta primer extension/strand displacement, fluorescence kinetic | Potency, µM (highest dose often 114 µM), actives largely listed as inhibitors | 340,000 compounds, 1.3% hits | AID 485314
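Human Pol beta at 10 nM; strand-displacement substrate 50 nM final. Compound exposure 15 min at room temperature before start, reaction 10 min at room temperature.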
POLK inh: blocks human DNA polymerase kappa activity. Q9UBT6. 400,000 compounds, 0.53% hits. Potency, µM (highest dose often 107 µM), usual class: inhibitors. purified Pol kappa, fluorescent DNA synthesis assay, 10 min
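Kinetic fluorescence screen: compound preincubated 15 min RT with 10 nM enzyme; 50 nM substrate (final) initiates; reads at 0/10 min.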
Hits are given with their value; . = inactive; ? = inconclusive; / = no result given; [ ] = remark or other dose. Sampled rows, rich in hits. Any-hit rate of the full collection: about 2.4%. The call rests on the fitted dose curve; in most records, active means well fitted curve in the direction sought with a large enough effect; inconclusive means small, poorly fitted or top-dose-only effect, or another doubt; inactive means no such curve, though single readings can be large; an effect the other way counts as inactive or inconclusive.

SMILES	WRN inhibitor	FEN1 inhibitor	POLI inh	POLH inh	POLB inh	POLK inh
O=C(N/N=C/c1ccccc1Cl)c1[nH]c2ccc(Br)cc2c1-c1ccccc1	25µM	?	79µM	50µM	?	?
C[N+]1(CC(=O)c2ccc(Oc3ccc(C(=O)C[N+]4(C)CCOCC4)cc3)cc2)CCOCC1	/	.	?	/	/	.
O=C(/C=C/c1ccc2c(c1)OCO2)Nc1nc(-c2ccc(F)cc2F)cs1	/	/	/	/	22µM	/
Cc1nnc(SCC(=O)NCc2ccccc2F)c2nn(-c3ccc(Cl)cc3)c(C)c12	/	.	71µM	?	?	.
Cc1cc(O)c(C=O)c2c1C(=O)Oc1c(CO)c(O)c3c(c1O2)C(O)OC3=O (configuration not stated)	3.55µM	3.55µM	1.12µM	2.82µM	2.24µM	0.794µM
Cc1sc2nc(SCC(=O)Nc3c(C)n(C)n(-c4ccccc4)c3=O)n(C)c(=O)c2c1C	.	.	?	?	20µM	.
CN(Cc1ccccc1)C(=O)CSc1nnc(-c2cccc(Cl)c2)o1	/	.	.	/	.	.
C#CCOCCOCCOCCNc1nc(N2CCN(C(=O)[C@H](Cc3ccc(O)cc3)n3cc([C@@H](N)C(C)CC)nn3)CC2)nc(N2CCN(C(=O)[C@H](Cc3cc4ccccc4[nH]3)n3cc([C@@H](N)CC(C)C)nn3)CC2)n1 (some centres not stated)	.	.	79.4µM	.	28.2µM	.
Clc1ccc(-c2nnc(-c3ccco3)nc2N2CCCCC2)cc1	?	.	.	?	39.8µM	.
COc1ccc(/C=C/c2ccnc3ccccc23)cc1	/	.	.	/	/	.
Cc1ccc(C(=O)Nc2cc(S(=O)(=O)N3CCOCC3)ccc2N2CCCC2)cc1	.	.	.	.	/	.
CCCCCCCCCCCCCCCCCCN(CCCCCCCCCCCCCCCCCC)c1ccc(C=O)cc1	/	.	.	/	/	.
C[N+]1(CC(=O)c2ccc(-c3ccccc3)cc2)CCOCC1	/	.	.	/	/	.
CC1=C(CCC(=O)O)c2cc3nc(cc4[nH]c(cc5[nH]c(cc1n2)c(C)c5C(C)O)c(C)c4C(C)O)C(C)=C3CCC(=O)O (configuration not stated)	/	/	/	/	/	20µM
CCC(=O)NC1=C(Cl)C(=O)C(NC(=O)CC)=C(Cl)C1=O	?	?	1.78µM	?	.	.
CCN(CC)S(=O)(=O)c1cc(NC(=O)Cn2ncc(Cl)c(Cl)c2=O)ccc1C	.	.	25µM	35µM	28µM	71µM
O=C(Nc1nnc(SCc2ccc(F)cc2)s1)c1ccc2ncsc2c1	.[11.6 µM]	?	3.2µM	.	.	.
Cc1cccc(NC(=O)CC2SC(=O)N(c3ccccc3)C2=O)c1 (configuration not stated)	100µM	.	.	.	.	.
C=C1C=C(C)n2ncc(C(=O)Nc3cccc4cnccc34)c2N1	/	?	79µM	/	/	?
CC1=CC23C(=O)C(C=C(CO)[C@@H](O)[C@]2(O)[C@H]1O)[C@H]1[C@@H](C[C@H]3C)C1(C)C (some centres not stated)	/	/	/	/	/	.
O=C(CSc1nc2c([nH]c3ccccc32)c(=O)n1-c1ccccc1)N1CCCC1	/	.	.	.	20µM	.
CSc1nc(=O)[nH]nc1Sc1ccccc1	.[11.6 µM]	/	/	45µM	/	/
O=C(O)[C@H](CC(=O)N1C[C@H]2CCCC[C@H]2C1)Cc1ccccc1	/	/	/	/	/	.[19.4 µM]
N#CN=c1snc(-c2ccccc2)n1-c1ccc(Cl)cc1	/	.	.	/	/	.
CCOc1cc(/C=C2\C(=O)N(c3cccc(C(=O)O)c3)N=C2C(F)(F)F)ccc1OCC(=O)Nc1ccccc1OC	/	/	/	/	20µM	/
SMILES	WRN inhibitor	FEN1 inhibitor	POLI inh	POLH inh	POLB inh	POLK inh
CC(Cl)OC(=O)Nc1cccc2cccnc12 (configuration not stated)	/	.	.	/	/	.
CCN(c1cc(C)cc(C)c1)S(=O)(=O)c1nnc(NC(=O)c2ccco2)s1	.	.	.	.	.	.
CSCC[C@H](NC(=O)[C@H](Cc1c[nH]c2ccccc12)NC(=O)CCNC(=O)OC(C)(C)C)C(=O)N[C@@H](CC(=O)O)C(=O)N[C@@H](Cc1ccccc1)C(N)=O	/	/	/	/	/	.
Cc1cc2oc(C(=O)NCCc3ccc(S(N)(=O)=O)cc3)cc(=O)c2cc1C	.	.	.	.	.	.
COc1ccc(/C=C2\CCn3c2nc2cc(C(=O)O)ccc2c3=O)cc1OC	?	.	.	.	.	.
Cn1ncc(S(=O)(=O)Cc2ccccc2)c(Br)c1=O	/	/	/	/	/	.
CCOC(=O)c1ccc(NC(=O)Nc2ccn(C)n2)cc1	.	.	89.1µM	.	.	.
COc1ccc(N=c2ssnc2Cl)cc1	?	.	?	.	.	.
CN1C(=O)/C(=C/c2ccc(OCc3ccc(C(=O)O)cc3)c(Cl)c2)NC1=S	?	.	.	?	35.5µM	.
CC1CCN(C(=O)COC(=O)/C=C/c2ccc([N+](=O)[O-])cc2)CC1	.	.	.	.	/	.
O=C(CSCc1cnn(-c2ccccc2)c1-n1cccc1)NCc1ccc(F)cc1	/	.	.	.	.	.
N#C/C(=C\c1ccc(N2CCOCC2)o1)C(=O)NCC1CCCO1 (configuration not stated)	.	.	.	.	?	.
Nc1cc(C(=O)O)c(Oc2ccc(Cl)cc2Cl)cc1C(=O)O	.	.	.	?	22µM	.
NC(N)=NCCC[C@H](N)C(=O)N1CCC[C@H]1C(=O)N1CCC[C@H]1C(=O)NCC(=O)N[C@@H](Cc1ccccc1)C(=O)N[C@@H](CO)C(=O)N1CCC[C@H]1C(=O)N[C@@H](Cc1ccccc1)C(=O)O	/	/	/	/	/	.
O=C1NC(=O)/C(=C\c2ccc(Sc3ccc(Cl)cc3)o2)N1	.	.	?	?	35µM	.
CCCC[C@]12Cc3ccccc3C(O1)c1c(cc(-c3ccccc3)oc1=O)O2	/	/	/	/	3.55µM	/
Cc1ccc(F)c(C2C3C=CCC(C)C3C(=O)N2Cc2ccccc2)c1 (configuration not stated)	/	.	.	/	/	.
O[C@@H]1[C@@H]2c3cc4c(cc3CN3CCC(=C[C@@H]1O)[C@H]23)OCO4	/	/	/	/	/	.[12 µM]
O=C(/C=C/c1ccccc1Cl)c1cccnc1	?	.	40µM	.	.	.
COc1cc2ccccc2cc1C(=O)OCC(=O)Nc1ccc(Br)cc1	/	?	/	/	/	89.1µM
COc1ccc(/C(C)=N/Nc2cccc(C(=O)O)c2)cc1OC	.	.	.	?	.	.
COC(=O)c1sc2nc(C)cc(C)c2c1N	.	.	.	.	.	.
Cc1ccc(NC(=O)Cn2c(=O)n(CCC(=O)NCc3ccc4c(c3)OCO4)c(=O)c3sccc32)c(C)c1	/	.	.	.	?	.
CCOC(=O)c1sc(=S)n(-c2ccc(OC)cc2)c1C	.	.	.	.	.	.
COc1ccc(C(=O)COC(=O)c2ccc3c(c2)OCO3)c(OC)c1	.	.	79µM	?	/	?
O=S(=O)(c1ccccc1)c1cc(O)ccc1O	.	.	.	.	?	.
